Rows were chosen to be rich in hits. Some 0.84% of all compounds tested hit in one or more screens of this group.
SRC2 inh: human SRC2 (NCOA2) inhibition; actives 0.17% (n = 370,000); HEK293 GAL4-SRC2 luciferase reporter, luminescence; AID 651957; inhibition, % at 9 µM;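 active = inhibition above the mean inhibition of all tested compounds plus 3 SD, set per campaign, cut at about 52% in these data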;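 also: 0% = DMSO treated cells and 100% = cells given Gossypol at 36 µM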
Target sequence (Q15596 whole entry, looked up, the tested form may be a part): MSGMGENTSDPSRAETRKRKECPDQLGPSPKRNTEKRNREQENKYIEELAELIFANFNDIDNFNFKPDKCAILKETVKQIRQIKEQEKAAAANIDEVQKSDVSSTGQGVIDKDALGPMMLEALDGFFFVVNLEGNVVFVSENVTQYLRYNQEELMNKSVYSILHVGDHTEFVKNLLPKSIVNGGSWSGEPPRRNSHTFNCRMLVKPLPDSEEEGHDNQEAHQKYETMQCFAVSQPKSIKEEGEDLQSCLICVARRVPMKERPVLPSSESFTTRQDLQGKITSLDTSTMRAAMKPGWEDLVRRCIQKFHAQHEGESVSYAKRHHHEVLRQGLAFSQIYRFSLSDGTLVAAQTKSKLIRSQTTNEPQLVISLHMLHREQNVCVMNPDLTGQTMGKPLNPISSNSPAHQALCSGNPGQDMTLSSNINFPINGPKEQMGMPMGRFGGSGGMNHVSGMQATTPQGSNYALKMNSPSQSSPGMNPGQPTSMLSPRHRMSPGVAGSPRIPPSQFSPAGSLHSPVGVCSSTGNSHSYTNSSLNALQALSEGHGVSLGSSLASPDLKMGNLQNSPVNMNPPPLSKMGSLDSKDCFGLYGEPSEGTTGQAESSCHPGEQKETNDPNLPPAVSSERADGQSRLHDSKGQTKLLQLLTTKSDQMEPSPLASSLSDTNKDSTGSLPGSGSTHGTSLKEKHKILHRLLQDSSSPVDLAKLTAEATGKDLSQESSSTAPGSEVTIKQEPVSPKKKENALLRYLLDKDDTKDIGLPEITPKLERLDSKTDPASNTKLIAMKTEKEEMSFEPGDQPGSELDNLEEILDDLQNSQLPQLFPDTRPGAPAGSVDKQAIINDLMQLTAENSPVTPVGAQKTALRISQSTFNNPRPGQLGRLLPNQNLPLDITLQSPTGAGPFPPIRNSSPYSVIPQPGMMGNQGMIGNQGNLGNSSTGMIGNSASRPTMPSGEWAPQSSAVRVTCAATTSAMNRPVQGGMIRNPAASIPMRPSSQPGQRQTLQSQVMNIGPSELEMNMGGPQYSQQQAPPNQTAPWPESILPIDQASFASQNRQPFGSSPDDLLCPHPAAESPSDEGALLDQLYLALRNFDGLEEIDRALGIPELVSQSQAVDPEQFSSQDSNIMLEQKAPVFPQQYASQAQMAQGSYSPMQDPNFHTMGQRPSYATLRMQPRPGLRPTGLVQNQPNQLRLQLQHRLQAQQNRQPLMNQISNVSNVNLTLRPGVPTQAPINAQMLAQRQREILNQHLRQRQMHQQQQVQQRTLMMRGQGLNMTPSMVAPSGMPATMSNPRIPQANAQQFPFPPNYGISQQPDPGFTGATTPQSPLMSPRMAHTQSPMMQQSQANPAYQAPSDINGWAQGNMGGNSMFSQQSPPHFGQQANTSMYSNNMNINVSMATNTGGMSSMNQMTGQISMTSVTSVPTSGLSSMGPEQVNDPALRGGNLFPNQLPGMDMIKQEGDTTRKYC
COUP-TFII inh: blocks human COUP-TFII nuclear receptor. AID 686940. actives 0.7% (n = 370,000). inhibition, % at 8.6 µM. P24468. HEK293T NGFI-A luciferase reporter, luminescence;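 active = inhibition above a per-plate cutoff, mean inhibition of test wells between control levels plus 3 SD, cut at about 38% in these data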;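 also: cells cotransfected with COUP-TFII expression vector driving the NGFI-A reporter; 0% = median of COUP-TF2 test wells and 100% = reporter-only cells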
NR5A2 inv ag: NR5A2 inverse agonism in reporter assay; HEK293T StAR-luciferase reporter, LRH-1 transfected, 24 h; actives 0.13% (n = 360,000); O00482; inhibition, % at 3.6 µM; AID 602396;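 active = inhibition above the mean inhibition of all tested compounds plus 3 SD, cut at about 73% in these data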;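 also: 0% = DMSO wells and 100% = reporter-only cells lacking LRH-1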
NCOA1 inh: human NCOA1 inhibition; AID 588354; Q15788; inhibition, % at 3.6 µM; actives 0.12% (n = 360,000); HEK293 GAL4-SRC1 luciferase reporter, luminescence;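 active = inhibition above the campaign mean plus 3 SD, with each screening campaign given its own cutoff, cut at about 60% in these data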;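 also: 0% = DMSO treated cells and 100% = gossypol at 36 µM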
NCOA3 inh: human NCOA3 inhibition; inhibition, % at 3.6 µM; Q9Y6Q9; actives 0.17% (n = 360,000); HEK293 GAL4-SRC3 luciferase reporter, luminescence;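 active = inhibition above a per-campaign cutoff, the mean of all compounds plus 3 SD, cut at about 60% in these data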;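 also: 0% = DMSO-treated cells and 100% = gossypol-treated cells at 36 µM; higher means less SRC3-driven luciferase light from the GAL4 reporter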
VP16 Luc counter: counter-screen for COUP-TFII antagonists: inhibitors of VP16; shares compounds with COUP-TFII inh; HEK293 Gal4-VP16 luciferase reporter, luminescence; inhibition, % at 8.5 µM; actives 25% (n = 2,500); AID 687007; in the data active = inhibition above about 13%
NR2F2 inh conf: confirmation of human COUP-TFII (NR2F2) inhibitors; shares compounds with COUP-TFII inh; HEK293 NGFI-A luciferase reporter, luminescence; inhibition, % at 8.5 µM; actives 45% (n = 2,500);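 active = mean inhibition over three repeats above a set limit taken from the earlier primary screen, cut at about 38% in these data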;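 also: 100% = cells given the luciferase reporter alone without the COUP-TF2 vector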
An asterisk follows results filed as active.

Screening O=c1c2ccccc2nc(N/N=C/c2ccc(O)cc2)n1O returned SRC2 inh -34.0, COUP-TFII inh -3.8, NR5A2 inv ag -55.3, NCOA1 inh -38.6 and NCOA3 inh -57.5.
Screening Cc1ccc(NC(=O)C(C)c2cccc(C(=O)c3ccccc3)c2)cc1O (centres undefined) returned SRC2 inh 0.4, COUP-TFII inh 48.0*, NR5A2 inv ag 27.9, NCOA1 inh 4.2, NCOA3 inh 14.5, VP16 Luc counter 8.7 and NR2F2 inh conf 33.3.
`c1ccc(Cn2ccc3ccc(-c4ccc5ccn(Cc6ccc(-c7ccccc7)cc6)c5c4)cc32)cc1` gave SRC2 inh -28.4 and COUP-TFII inh 7.0.
For Cc1nn(-c2ccccc2)c(Cl)c1C(=O)NC1CCCCC1 the results were SRC2 inh -21.1, COUP-TFII inh -5.6, NR5A2 inv ag -18.4, NCOA1 inh -8.8 and NCOA3 inh -1.3.
Screening Cc1oc(-c2ccc(Cl)cc2)nc1CS(=O)CC(=O)NCCCN1CCCC(C)C1 (centres undefined) returned SRC2 inh -8.7, COUP-TFII inh 1.2, NR5A2 inv ag 2.4, NCOA1 inh 1.9 and NCOA3 inh 5.5.
`NC(Cc1ccc(Cl)cc1)c1csc(NC(=O)NCC2CCCCC2)n1` (centres undefined) gave SRC2 inh 59.5*, COUP-TFII inh 81.1*, NR5A2 inv ag -7.8, NCOA1 inh -3.8, NCOA3 inh 12.2, VP16 Luc counter 2.3 and NR2F2 inh conf 0.0.
For CCOC(=O)c1c(NC(=S)N2CCN(C)CC2)sc2c1CCN(C(=O)OCC)C2 the results were SRC2 inh -11.2, COUP-TFII inh 39.3*, NR5A2 inv ag -12.5, NCOA1 inh -4.5, NCOA3 inh 34.9, VP16 Luc counter 0.6 and NR2F2 inh conf 7.6.
`CCOc1ccccc1-n1c(SCC(=O)Nc2ccccc2C(=O)O)nc2ccccc2c1=O` gave SRC2 inh 37.5, COUP-TFII inh 56.1*, NR5A2 inv ag 52.7, NCOA1 inh 36.8, NCOA3 inh 37.1, VP16 Luc counter 23.4* and NR2F2 inh conf 37.3.
For O[C@@H]1[C@@H](O)C=C2CCN3Cc4cc5c(cc4[C@H]1C23)OCO5 (some centres undefined) the results were SRC2 inh 36.5, COUP-TFII inh 56.2*, NR5A2 inv ag 97.6*, NCOA1 inh 75.0*, NCOA3 inh 88.8*, VP16 Luc counter 3.2 and NR2F2 inh conf 25.6.
Cc1ccc(-c2csc(=Nc3cccnc3)n2CCCn2ccnc2)cc1C was read as SRC2 inh 62.4*, COUP-TFII inh 55.2*, NR5A2 inv ag 15.7, NCOA1 inh 62.8*, NCOA3 inh 56.0, VP16 Luc counter 18.3* and NR2F2 inh conf 44.8*.
Screening CCCNC(=O)c1cc(S(=O)(=O)N2CCc3ccccc32)cn1C returned SRC2 inh 10.1, COUP-TFII inh 43.9*, NR5A2 inv ag 5.7, NCOA1 inh 23.4, NCOA3 inh 14.0, VP16 Luc counter -5.3 and NR2F2 inh conf 26.5.
`O=C(OC12CCCN(C1)/C(=C/c1ccncc1)C2)c1ccc(F)cc1` (centres undefined) gave SRC2 inh 27.1 and COUP-TFII inh 24.2.
`O=S(=O)(c1ccccc1C(F)(F)F)N1CCN(c2ncnc3sccc23)CC1` gave SRC2 inh 25.2, COUP-TFII inh 15.4, NR5A2 inv ag -21.4, NCOA1 inh 11.4 and NCOA3 inh 0.2.
Screening Cc1ccc(S(=O)(=O)N2CCCCC2)cc1NCC(=O)Nc1ccc(Br)cc1F returned SRC2 inh 17.7, COUP-TFII inh 54.6*, NR5A2 inv ag 19.4, NCOA1 inh 8.6, NCOA3 inh 9.4, VP16 Luc counter 0.9 and NR2F2 inh conf 26.6.
Screening O=C(c1ccco1)N1CCCC(c2nc(-c3ccc(S(=O)(=O)NCc4ccccc4)cc3)no2)C1 (centres undefined) returned SRC2 inh 20.8, COUP-TFII inh 51.1*, NR5A2 inv ag 15.6, NCOA1 inh -6.9, NCOA3 inh 7.7, VP16 Luc counter -3.8 and NR2F2 inh conf 20.8.
O=C(C1CCN(c2ncnc3c2nc2n3CCCCC2)CC1)N1CCN(c2cccc(Cl)c2)CC1 was read as SRC2 inh 22.6, COUP-TFII inh 49.7*, NR5A2 inv ag 11.7, NCOA1 inh 15.9, NCOA3 inh 24.8, VP16 Luc counter -0.1 and NR2F2 inh conf 23.2.
For COC(=O)[C@]12C[C@H](CC(=O)N3CCN(C(=O)c4ccco4)CC3)C(=O)N(CCc3ccc(OC)c(OC)c3)C1=C[C@H](C1CCCC1)O[C@@H]2C the results were SRC2 inh 25.1 and COUP-TFII inh -2.7.
Screening CC(C)c1[nH]nc2c1C(c1cccc(C(F)(F)F)c1)NC2=O (centres undefined) returned SRC2 inh -6.8 and COUP-TFII inh 1.7.
C=C(C)CC1(NC(C)c2ccccc2)CCCCC1 (centres undefined) was read as SRC2 inh -8.3, COUP-TFII inh 40.7*, NR5A2 inv ag 3.1, NCOA1 inh -12.3, NCOA3 inh 9.2, VP16 Luc counter -11.5 and NR2F2 inh conf -2.7.
For COc1ccc(/C=N/NC(=S)Nc2ccccc2[N+](=O)[O-])cc1O the results were SRC2 inh 9.9, COUP-TFII inh 30.6, NR5A2 inv ag 39.6, NCOA1 inh 31.2 and NCOA3 inh 56.3.
Screening CN(c1ccccc1)S(=O)(=O)c1cccc(NC(=O)CN2CCCc3ccccc32)c1 returned SRC2 inh 25.1, COUP-TFII inh 39.1*, NR5A2 inv ag 14.1, NCOA1 inh -6.5, NCOA3 inh 7.3, VP16 Luc counter 8.0 and NR2F2 inh conf 11.2.
For COc1ccc(C(=O)NCCN(C)C)c2nc3ccccc3cc12 the results were SRC2 inh -320.6, COUP-TFII inh -84.5, NR5A2 inv ag 60.4, NCOA1 inh 58.5 and NCOA3 inh -69.1.
O=S(Cc1ccc(Br)cc1)Cc1nnc(SCc2ccc(Cl)cc2)n1-c1ccccc1 (centres undefined) was read as SRC2 inh 10.1, COUP-TFII inh 45.2*, NR5A2 inv ag 33.4, NCOA1 inh 14.4, NCOA3 inh 27.2, VP16 Luc counter 1.6 and NR2F2 inh conf 27.7.
For COC(=O)C[C@@H]1CC[C@H]2[C@H](COc3ccc(NC(=O)C4CCC4)cc3C(=O)N2C)O1 the results were SRC2 inh -25.3 and COUP-TFII inh 6.8.
Screening CCN(CC)c1ccc(NC(=O)CCCCCN2C(=O)c3ccccc3C2=O)cc1 returned SRC2 inh 4.0, COUP-TFII inh 32.9, NR5A2 inv ag -5.6, NCOA1 inh 1.6 and NCOA3 inh -27.3.
`COc1ccc(-n2sc3c(c2=S)-c2cc(OC)ccc2NC3(C)C)cc1` gave SRC2 inh 1.0, COUP-TFII inh 7.6, NR5A2 inv ag -24.0, NCOA1 inh 5.9 and NCOA3 inh 2.6.
O=C(c1cc(COc2cccc(C(F)(F)F)c2)on1)N1CCC(c2ccncc2)CC1 was read as SRC2 inh 6.9, COUP-TFII inh 45.6*, NR5A2 inv ag -0.8, NCOA1 inh -19.8, NCOA3 inh 9.0, VP16 Luc counter -15.9 and NR2F2 inh conf 35.9.
Screening CCc1c(C)nc2ncnn2c1NCCc1ccccc1 returned SRC2 inh -17.2, COUP-TFII inh 23.6, NR5A2 inv ag 6.3, NCOA1 inh 13.7 and NCOA3 inh 0.1.
Screening CC(=O)C1=C(C)N(Cc2ccc(Br)cc2)C(=S)NC1c1ccc(F)cc1 (centres undefined) returned SRC2 inh 23.9 and COUP-TFII inh -4.7.
`c1ccc(-c2nnc(-c3ccccn3)nn2)nc1` gave SRC2 inh -59.6, COUP-TFII inh -45.7, NR5A2 inv ag -125.8, NCOA1 inh -123.7 and NCOA3 inh -83.5.

Bioassay records from PubChem.
